# Screening data: PubChem, The Scripps Research Institute Molecular Screening Center
# Fam108B inh: Fam108B inhibition, counter-screen for RBBP9 inhibitors | 0.33% of 300,000 active | inhibition, % at 9.51 µM | recombinant Fam108B, FP-Rh probe fluorescence polarization | AID 1947;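 active = inhibition above the screen mean inhibition plus 3 SD, computed separately per campaign, cut at about 18% in these data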;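 note: inhibitors lower polarization as less probe binds the enzyme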
# PAD4 inh: blocks human protein arginine deiminase 4; 0.41% of 330,000 active; recombinant PAD4, RCA probe fluorescence polarization; Q9UM07; inhibition, % at 6.36 µM; AID 485272;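 active = percent inhibition above a cutoff equal to the mean of all tested compounds plus 3 SD, cut at about 15% in these data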;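 note: 0% = PAD4 with RCA probe and DMSO and 100% = probe without PAD4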
# Target sequence (Q9UM07 whole entry, looked up): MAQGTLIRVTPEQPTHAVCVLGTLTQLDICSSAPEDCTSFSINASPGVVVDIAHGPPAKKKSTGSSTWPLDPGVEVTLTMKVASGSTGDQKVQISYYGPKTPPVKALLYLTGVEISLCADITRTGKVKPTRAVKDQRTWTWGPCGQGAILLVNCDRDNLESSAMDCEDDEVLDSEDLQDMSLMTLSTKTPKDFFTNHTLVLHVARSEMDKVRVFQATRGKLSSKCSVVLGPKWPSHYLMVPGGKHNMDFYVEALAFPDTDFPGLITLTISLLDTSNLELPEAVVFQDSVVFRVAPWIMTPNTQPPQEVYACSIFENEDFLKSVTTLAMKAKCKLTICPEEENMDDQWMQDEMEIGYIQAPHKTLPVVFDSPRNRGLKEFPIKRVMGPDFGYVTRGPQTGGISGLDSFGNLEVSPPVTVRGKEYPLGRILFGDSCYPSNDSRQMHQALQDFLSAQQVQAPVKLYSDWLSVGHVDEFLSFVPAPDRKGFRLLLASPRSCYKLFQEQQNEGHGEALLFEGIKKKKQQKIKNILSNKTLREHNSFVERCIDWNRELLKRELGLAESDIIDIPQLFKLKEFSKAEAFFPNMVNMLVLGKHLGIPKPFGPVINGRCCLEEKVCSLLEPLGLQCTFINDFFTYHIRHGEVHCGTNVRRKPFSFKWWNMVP
# LYPLA1 counter: counter-screen for PME1 inhibitors: inhibitors of human LYPLA1; inhibition, % at 5.9 µM; 0.16% of 320,000 active; AID 2174; recombinant LYPLA1, FP-Rh probe fluorescence polarization;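 active = inhibition above the mean of all tested compounds plus 3 SD, set per campaign, cut at about 14% in these data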;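 note: inhibitors block serine hydrolase probe labeling of LYPLA1 so polarization falls; 0% = enzyme with DMSO and 100% = wells lacking LYPLA1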
# PME-1 primary: PME-1 (human) inhibition; Q9Y570; recombinant PME-1, FP-Rh probe fluorescence polarization; inhibition, % at 5.9 µM; 0.53% of 320,000 active; AID 2130;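 active = inhibition above the campaign mean of all compounds plus 3 SD, cut at about 26% in these data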;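 note: competitive labeling of PME-1 active site by serine hydrolase directed probe; 0% = PME-1 with DMSO and 100% = wells lacking PME-1 enzyme; inhibitors block probe labeling so polarization falls and inhibition rises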
# LYPLA2 inh: blocks human lysophospholipase 2, a PME1 counter-screen; O95372; recombinant LYPLA2, FP-Rh probe fluorescence polarization; inhibition, % at 5.9 µM; 0.38% of 320,000 active; AID 2177;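 active = inhibition above the screen-wide mean plus 3 SD, limit set per campaign, cut at about 26% in these data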;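 note: 0% = LYPLA2 with DMSO and 100% = wells lacking LYPLA2 enzyme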
# GSTO1 counter: blocks human GSTO1 in RBBP9 counter-screen | P78417 | 1.1% of 300,000 active | AID 1974 | inhibition, % at 5.96 µM | recombinant GSTO1, activity-based probe fluorescence polarization;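 active = inhibition above the campaign mean inhibition plus 3 SD, cut at about 35% in these data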;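 note: 0% = GSTO1-1 with DMSO and 100% = wells lacking GSTO1-1 enzyme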
# * marks the source's active call; other numbers are inactive results; / = no result shown. In the library only some 1.8% were active in any assay of this set; here they are far more common.
SMILES,Fam108B inh,PAD4 inh,LYPLA1 counter,PME-1 primary,LYPLA2 inh,GSTO1 counter
CCNc1ccc(Br)cc(C(=O)/C=C/c2c(Cl)cccc2Cl)c1=O,17.9,-7.2,-3.4,13.4,4.9,36.7*
COc1ccc(/C=c2\s/c(=C/C(=O)c3ccc(C)cc3)[nH]c2=O)c(OC)c1,-3.5,-10.3,-12.7,27.0*,-27.6,28.3
NC(=O)c1ccsc1NC(=O)CCS(=O)(=O)c1ccc(F)cc1,-1.1,-2.7,-0.9,4.4,7.2,9.9
COc1ccc(N=Nc2nc3ccc(Br)cc3n2C)cc1,3.3,2.6,-4.2,41.4*,-1.0,4.0
CC(Oc1ccc2c3c(c(=O)oc2c1)CCC3)C(=O)NCc1cccnc1 (centres undefined),-1.3,1.0,-1.1,2.6,3.0,-2.8
CC(C)CC(=O)Nc1ccc(C(=O)COC(=O)Cc2n[nH]c(=O)c3ccccc23)cc1,/,-1.1,-4.7,-1.0,3.3,/
Brc1ccc(/C=N/Nc2nc3ccccc3o2)cc1,-5.7,-6.7,-2.6,31.1*,3.7,-2.8
CC(=O)c1c(C)[nH]c(C(=O)OCC(=O)Nc2ccc3c(c2)OCCO3)c1C,/,-2.1,/,/,/,/
COc1ccc(OC)c(/C=C2\SC(=S)N(C(C(=O)O)c3ccccc3)C2=O)c1 (centres undefined),-0.3,-3.2,0.2,1.9,-0.3,-3.3
COC(=O)c1c(NC(=O)CN2CCN(c3ccccc3Cl)CC2)sc(C)c1C,-0.7,-1.1,1.8,-4.7,0.4,36.6*
CCCCCCCCN1[C@@H](CC(=O)O)c2cc(C(F)(F)F)ccc2S1(=O)=O,1.6,0.8,3.2,6.5,2.3,1.7
CCOC(=O)c1ccc(NC(=O)C(C)N2C(=O)c3ccccc3C2=O)cc1 (centres undefined),-6.4,-1.1,0.7,-2.3,0.7,1.5
O=c1nc(/C=C/c2ccc(-c3ccc(F)cc3)o2)cc(C(F)(F)F)[nH]1,-11.1,-9.0,-1.7,7.9,-11.6,-13.0
CCOC(=O)C1Nc2ccc(Br)cc2C2C=CCC12 (centres undefined),11.6,-13.4,-5.6,5.4,-5.1,16.0
COc1ccc(OC)c(C2C(C#N)=C(N)Oc3c2c(C)nn3-c2cccc(Cl)c2)c1 (centres undefined),3.9,34.7*,-2.4,3.9,6.0,20.3
Cc1cc(C)c2c(N)c(-c3nc4ccccc4[nH]3)sc2n1,8.1,1.6,-2.2,28.8*,-5.2,4.3
N#Cc1ccc(Nc2nc(-c3ccc(O)cc3O)cs2)cc1C(F)(F)F,/,-1.1,-5.7,60.8*,8.3,/
O=C(OCCOCCN=C1NS(=O)(=O)c2ccccc21)c1ccccc1Br,-1.4,-5.0,0.0,34.0*,-1.1,-0.8
Oc1c(Br)cc(Br)cc1CNc1cnc2ccccc2c1,4.3,-8.8,-2.7,46.1*,-2.8,15.0
C/C(CCC(=O)O)=N/Nc1ccc([N+](=O)[O-])cc1[N+](=O)[O-],-2.1,-10.3,0.9,0.6,0.7,38.0*
O=C(N/N=C/c1c(O)ccc2ccccc12)c1ccc[n+](CCO)c1,-4.5,2.4,-4.0,-1.2,-2.9,43.8*
Oc1ccc(/C=N/N2CCOCC2)c(O)c1O,5.6,14.3,0.3,3.7,-3.2,37.8*
COc1ccc2[nH]cc(C(=O)CN3CC(C)CC(C)C3)c2c1 (centres undefined),-1.7,-0.3,-0.4,1.9,2.5,2.1
CCn1c(C)c(/C=N/Nc2nc3ccccc3s2)c2ccccc21,5.5,-3.5,-16.4,35.3*,-12.7,2.4
N#CCSc1nc2c(cc1C#N)CCCCCC2,-1.8,0.9,0.3,44.1*,-4.9,1.9
SMILES,Fam108B inh,PAD4 inh,LYPLA1 counter,PME-1 primary,LYPLA2 inh,GSTO1 counter
CC1=NN(c2ccccc2)C(=O)/C1=C/C=C/c1ccccc1,6.9,1.9,-2.2,16.2,1.9,16.2
CCOc1cc(N(CC)CC)ccc1/C=C(/C#N)c1nc2ccccc2[nH]1,8.0,-3.1,-15.8,29.9*,-16.6,-1.4
O=C(O)c1cc(NN=Nc2ccc(Br)cc2)cc([N+](=O)[O-])c1,2.1,-2.4,9.3,39.8*,6.2,10.1
COc1ccccc1Nc1nc(Cl)c(C=O)s1,-2.3,-3.1,2.3,-4.1,2.7,47.0*
Cc1ccc(N/N=C(\C#N)C(N)=S)c(C)c1,5.3,0.9,-3.0,93.0*,3.6,-6.0
COc1cc(CC(=O)OCC(=O)Nc2ccc(N(C)C)cc2)cc(OC)c1OC,/,-0.5,/,/,/,/
